Assay results: PubChem BioAssay AID430 (Sanford-Burnham Center for Chemical Genomics, 2006)
Out of some 63,000 compounds screened, about 1,100 (1.7%) were called active. The sample holds actives, similar compounds and a random draw of the others, so the mix is not that of the screen. Rule as the data show it: active = cytotoxicity above about 50%; inactive = the rest. Results with a measured potency or affinity are listed apart.

Assay: cytotoxicity in HPDE-C7 cells, cell-based, fluorescence, HTS (AID 430);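 also: cells exposed to compound for 48 hours before viability readout; 0% = vehicle and 100% = reference cytotoxic drug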
Conditions: HPDE-C7 pancreatic duct cells viability, at 10 µM, active compounds read high
For `COc1ccccc1OCc1nc(C#N)c(NCc2ccco2)o1`, the cytotoxicity was 3.4% (inactive).
For `COc1ccc(-n2nnnc2-c2cccc(OC)c2)cc1`, the cytotoxicity was 68.4% (active).
With `CCN(CC)S(=O)(=O)c1ccc(-c2nnc(SCC(=O)c3ccc(OC)cc3)o2)cc1` the cytotoxicity was -7.3% (inactive).
In the case of `Cc1oc(-c2cccc(Cl)c2)nc1CN1CCC(C(=O)N2CCN(c3ccccn3)CC2)CC1`, the cytotoxicity is reported as 15.5% (inactive).
In the case of `O=C(NCc1ccco1)c1cc(-c2ccc(Cl)cc2)on1`, the cytotoxicity is reported as 5.9% (inactive).
With `O=C(Nc1ccc(Cl)cc1)c1cc2nc(-c3ccco3)cc(C(F)(F)F)n2n1` the cytotoxicity was 66.2% (active).
In the case of `CC(C)(O)c1cc(=O)sc2nc3ccccc3n12`, the cytotoxicity is reported as -13.4% (inactive).
With `CCc1n[nH]c2c1/C(=N\O)CC(c1ccccc1)C2` (stereo unspecified) the cytotoxicity was -1.4% (inactive).
For `COC(=O)c1ccc2[nH]c(C)cc(=O)c2c1`, the cytotoxicity was -15.1% (inactive).
For `CSc1nc(N)nc(SCC(=O)c2ccc(C)cc2)c1C#N`, the cytotoxicity was 3.8% (inactive).
In the case of `Cn1c(=O)[nH]c(=O)c2c1nc(N1CCN(c3cccc(Cl)c3)CC1)n2CCCc1ccccc1`, the cytotoxicity is reported as 5.2% (inactive).
With `Cc1ccc2oc(-c3ccc(NC(=O)c4ccc5c(c4)OCO5)cc3)nc2c1` the cytotoxicity was 71.1% (active).
For `CC1CCCN(S(=O)(=O)c2ccc(S(=O)(=O)N3CCCN(Cc4ccccc4)C3)cc2)C1` (stereo unspecified), the cytotoxicity was 3.7% (inactive).
For `COC(=O)C1=C(C)N(C)C(=O)NC1c1cc(Cl)cc(Cl)c1OC` (stereo unspecified), the cytotoxicity was 1.6% (inactive).
With `Cc1ccccc1-n1c(C)nc2ccccc21` the cytotoxicity was -11.6% (inactive).
With `CCOC(=O)C1=C(C)NC(=O)NC1/C(C)=C/c1ccccc1` (stereo unspecified) the cytotoxicity was -16% (inactive).
With `CC1CCN(CCCNC(=O)C2CCN(S(=O)(=O)N3CCCCC3)CC2)CC1` the cytotoxicity was -11.8% (inactive).
For `Cc1c(NC(=O)c2cc(-c3ccccc3)on2)c(=O)n(-c2ccccc2)n1C`, the cytotoxicity was -4.6% (inactive).
For `N#Cc1cn(Cc2cccc(Cl)c2)c2ccccc12`, the cytotoxicity was 56.1% (active).
For `Cc1cc(-c2ccccc2)c(C#N)c(N)n1`, the cytotoxicity was -14.3% (inactive).
For `CC(C)CC(=O)Nc1cccc(-c2cn3ccsc3n2)c1`, the cytotoxicity was 2.6% (inactive).
With `COc1ccc(S(=O)(=O)Cc2ccc(C(=O)N3CCN(c4cccc(C)c4C)CC3)o2)cc1` the cytotoxicity was 57% (active).
In the case of `CC(=O)Oc1c(S(=O)(=O)c2ccc(C)cc2)c(C)nn1C(C)(C)C`, the cytotoxicity is reported as 12.6% (inactive).
With `CCCC(=O)N1CCN(c2ccc(C(=O)c3ccc(OC)c(Br)c3)cc2F)CC1` the cytotoxicity was 58.1% (active).
With `N#CC1=C(N)C(C#N)(C#N)[C@H](c2ccoc2)[C@H]2CN(Cc3ccccc3)CC=C12` the cytotoxicity was 72% (active).
For `Cc1ccc(Cl)cc1N1CCN(C(=O)c2cc3c(=O)n(C)c4ccccc4c3n2C)CC1`, the cytotoxicity was 59.5% (active).
With `CN1CCN(/C=C2\SC(=S)NC2=O)CC1` the cytotoxicity was -23.4% (inactive).
In the case of `COc1ccc(-n2nnnc2SCC(=O)c2ccc(O)c(O)c2)cc1`, the cytotoxicity is reported as 17.9% (inactive).
For `COc1ccccc1-n1c(SCC(=O)NC(C)(C)C)nnc1-c1ccco1`, the cytotoxicity was 3.2% (inactive).
For `COc1cccc(C(=O)c2sc(NC(C)C)nc2N)c1`, the cytotoxicity was 70.8% (active).
With `N#Cc1c(NC(=O)CN2CCOCC2)oc(-c2ccccc2)c1-c1ccccc1` the cytotoxicity was -0.2% (inactive).
For `COc1ccc(-c2[nH]ncc2-c2cnc(C)s2)c(O)c1`, the cytotoxicity was 6.4% (inactive).
With `CN(C)CCN(Cc1ccccc1)c1ccnc(N(C)C)c1C#N` the cytotoxicity was -24.4% (inactive).
In the case of `CCN1CCN(c2ncc(C(=O)Nc3ccccc3C(=O)OC)c3ccccc23)CC1`, the cytotoxicity is reported as 25.8% (inactive).
With `CCN(CC)S(=O)(=O)c1ccc(Nc2cc(C)nc3ncnn23)cc1` the cytotoxicity was -2.7% (inactive).
In the case of `CC(C)n1c(SCC(N)=O)nc2c1c(=O)n(C)c(=O)n2C`, the cytotoxicity is reported as -8.7% (inactive).
For `C=CCc1cc(C)ccc1OCC(O)CN1CCN(c2ccccc2)CC1` (stereo unspecified), the cytotoxicity was 22.9% (inactive).
In the case of `Fc1ccc(-c2cc3nc(-c4ccccc4)cc(N4CCOCC4)n3n2)cc1`, the cytotoxicity is reported as -7% (inactive).
With `COc1ccccc1N1CCN(C(=O)c2cc3n(n2)C(C(F)(F)F)CC(c2ccco2)N3)CC1` (stereo unspecified) the cytotoxicity was -21.5% (inactive).
With `CC(=O)N1CCN(CC(=O)Nc2c(Cl)cc(Cl)cc2Cl)CC1` the cytotoxicity was 0% (inactive).
With `Cc1[nH]c2ccc(-c3nnc(SCC(=O)N4CCCc5ccccc54)o3)cc2c1C` the cytotoxicity was -10.5% (inactive).
With `CC1=CCC(C(C)(C)NC(=O)c2ccccc2)C/C1=N\O` (stereo unspecified) the cytotoxicity was -14.7% (inactive).
With `S=C1SCN(Cc2ccccn2)CN1Cc1ccco1` the cytotoxicity was 64.7% (active).
In the case of `COc1ccccc1C1C=C(c2ccccc2)Nc2nnnn21` (stereo unspecified), the cytotoxicity is reported as 29.6% (inactive).
In the case of `COc1ccc2cc3cc(C(=O)Nc4ccc5c(c4)OCCO5)oc3nc2c1`, the cytotoxicity is reported as 2% (inactive).
With `CCCc1cc(N2CCCC(C(=O)Nc3cc(Cl)ccc3OC)C2)n2ncnc2n1` (stereo unspecified) the cytotoxicity was -9.9% (inactive).
In the case of `O=C(Nc1ccc2c(c1)OCO2)c1cc2n(n1)C(C(F)(F)F)CC(c1ccccc1)N2` (stereo unspecified), the cytotoxicity is reported as 64.2% (active).
In the case of `COc1cc(C2C(C#N)=C(C)NC3=C2C(=O)CC(C)(C)C3)cc(OC)c1O` (stereo unspecified), the cytotoxicity is reported as 3.7% (inactive).
In the case of `O=C(COC(=O)C1c2ccccc2Oc2ccccc21)NC1CCS(=O)(=O)C1` (stereo unspecified), the cytotoxicity is reported as -3.2% (inactive).
For `Cc1ccc2[nH]c3c(c2c1)CN(C(=O)CN1CCN(c2ccccc2)CC1)CC3`, the cytotoxicity was 26.1% (inactive).
With `CCc1nnc(NC(=O)c2ccc(S(=O)(=O)N(CC)Cc3ccccc3)cc2)o1` the cytotoxicity was 35.7% (inactive).
In the case of `CN(Cc1ccccc1)C(=O)CCS(=O)(=O)c1ccc2c(c1)n(C)c(=O)c(=O)n2C`, the cytotoxicity is reported as -7% (inactive).
For `Cn1nnc(NC(=O)c2ccc(C(C)(C)C)cc2)n1`, the cytotoxicity was -6.6% (inactive).
In the case of `C=CCn1c(SCC(=O)N2CCN(C(=O)c3ccco3)CC2)nc2sc(CC)cc2c1=O`, the cytotoxicity is reported as -4.1% (inactive).
For `CCC(C)(C)n1nnnc1C(c1cc2cc(OC)c(OC)cc2[nH]c1=O)N1CCc2ccccc21` (stereo unspecified), the cytotoxicity was 11.4% (inactive).
For `O=C(Nc1cccnc1)c1cc2nc(C3CC3)cc(C(F)(F)F)n2n1`, the cytotoxicity was -15.8% (inactive).
With `COc1ccccc1-c1nn2c(-c3ccccc3Cl)nnc2s1` the cytotoxicity was -14.1% (inactive).
In the case of `O=C(O)CCC(=O)N1CCc2cc(S(=O)(=O)N3CCN(c4ccc(F)cc4)CC3)ccc21`, the cytotoxicity is reported as 3.1% (inactive).
For `Cc1[nH]n2c(=O)cc(C(C)C)nc2c1-c1ccccc1`, the cytotoxicity was 12.7% (inactive).
In the case of `O=C(C1Cc2ccccc2O1)N1CCCCC1` (stereo unspecified), the cytotoxicity is reported as -12.6% (inactive).
In the case of `COc1ccccc1C1CC(=O)Nc2cc3c(cc21)OCCO3` (stereo unspecified), the cytotoxicity is reported as 54.4% (active).
With `c1ccc(-c2oc3ncnc(NCCCN4CCOCC4)c3c2-c2ccccc2)cc1` the cytotoxicity was 48.6% (inactive).
In the case of `CCOc1ccc2[nH]c(=O)c(CN(CCO)C(=O)c3ccc(Br)cc3)cc2c1`, the cytotoxicity is reported as 6.1% (inactive).
For `COc1ccc(-n2nnnc2SCC(=O)c2cc3ccccc3o2)cc1`, the cytotoxicity was -1.1% (inactive).
For `COc1ccc(NC(C)=O)cc1NC(=O)CN1CCN(CC(=O)Nc2ccc(Cl)cc2)CC1`, the cytotoxicity was -12.5% (inactive).
With `COc1ccc2c(c1)C1(Nc3ccccc3C(=O)N1c1ccccc1)C(=O)N2` (stereo unspecified) the cytotoxicity was -14.8% (inactive).
With `CCOC(=O)c1c(-c2cccs2)csc1NC(=O)CN1CC(C)OC(C)C1` (stereo unspecified) the cytotoxicity was 61.1% (active).
In the case of `Cc1ccccc1-c1noc(-c2cccs2)n1`, the cytotoxicity is reported as -7.3% (inactive).
In the case of `COc1ccc(C(=O)c2ccc(OC)c(N)c2)cc1N`, the cytotoxicity is reported as 78.9% (active).
In the case of `CCCCn1c(NC(C)=O)c(C#N)c2nc3ccccc3nc21`, the cytotoxicity is reported as -2.1% (inactive).
In the case of `CCc1c(O)nc(SCC(=O)Nc2ccc(C)cc2)n(C2CCCCC2)c1=O`, the cytotoxicity is reported as 51.2% (active).
For `Cc1c(C(=O)N(Cc2cccs2)C2CCS(=O)(=O)C2)oc2ccccc12` (stereo unspecified), the cytotoxicity was -22.1% (inactive).
For `COc1ccc(C)cc1NS(=O)(=O)c1ccc(NS(=O)(=O)c2ccc(NC(C)=O)cc2)cc1`, the cytotoxicity was -5.6% (inactive).
For `Cc1nn2c(-c3ccc(Cl)cc3Cl)nnc2s1`, the cytotoxicity was -9.3% (inactive).
In the case of `COc1cc(C(=O)Nc2nc3ccccc3[nH]2)cc(OC)c1OC`, the cytotoxicity is reported as -19.5% (inactive).
For `Fc1ccccc1CSc1nnnn1-c1ccc2c(c1)OCO2`, the cytotoxicity was -2% (inactive).
For `COC(=O)c1c(C)n(-c2ccccc2)c2ccc(O)cc12`, the cytotoxicity was 11.1% (inactive).
In the case of `O=C(Nc1ccc2oc(-c3cccnc3)nc2c1)c1cccnc1`, the cytotoxicity is reported as 7.7% (inactive).
With `Cc1c(C(=O)O)[nH]c2c1C(=O)CC(c1ccccc1)C2` (stereo unspecified) the cytotoxicity was -12.1% (inactive).
For `COC(=O)c1cccc(S(=O)(=O)N2CCN(c3nc4ccccc4s3)CC2)c1`, the cytotoxicity was -5.4% (inactive).
For `c1ccc(-n2c(-c3ccncc3)nnc2-c2ccco2)cc1`, the cytotoxicity was -33.8% (inactive).
For `CC(C)C(=O)Nc1ccc(NC(=O)c2ccco2)cn1`, the cytotoxicity was -9.5% (inactive).
For `COCCNC(=O)c1cnn2c(C(F)(F)F)cc(-c3ccc4c(c3)OCO4)nc12`, the cytotoxicity was 4.1% (inactive).
For `CCOC(=O)C1CCCN(c2c(NCC3CCCO3)c(=O)c2=O)C1` (stereo unspecified), the cytotoxicity was -11.3% (inactive).
In the case of `O=S(=O)(c1cccc2nsnc12)N1CCN(c2ncccn2)CC1`, the cytotoxicity is reported as -8.5% (inactive).
With `COc1cc2c(=O)n(Cc3ccco3)c(=O)n(CC(=O)c3cccc(Br)c3)c2cc1OC` the cytotoxicity was 55% (active).
With `Cc1cccn2c(=O)c3cc(C(=O)N4c5ccccc5CC4C)n(C)c3nc12` (stereo unspecified) the cytotoxicity was 87.3% (active).
With `Cc1ccc(-c2nnn(CC(=O)N(Cc3cccs3)C(C(=O)NC(C)(C)C)c3ccco3)n2)o1` (stereo unspecified) the cytotoxicity was -3.6% (inactive).
With `CCc1nc(N2CCOCC2)c(C#N)c2c1CCCC2` the cytotoxicity was 7.3% (inactive).
In the case of `O=C(Nc1cccc2ccccc12)N1CCN(c2ccccc2)CC1`, the cytotoxicity is reported as 15.2% (inactive).
For `COc1ccc(-n2c(NC(=O)c3ccco3)c(C#N)c3nc4ccccc4nc32)cc1`, the cytotoxicity was 5.6% (inactive).
In the case of `NC(=O)c1ccccc1NS(=O)(=O)Cc1ccc(Cl)cc1`, the cytotoxicity is reported as 0% (inactive).
In the case of `O=C(NCCSCc1ccco1)Nc1ccc(Cl)cc1`, the cytotoxicity is reported as -8.4% (inactive).
In the case of `COc1ccc(OC)c(S(=O)(=O)Nc2cc(OC)c(Cl)cc2OC)c1`, the cytotoxicity is reported as 5.6% (inactive).
In the case of `Cc1ccc(-c2csc3ncn(/N=C/N(C)C)c(=O)c23)o1`, the cytotoxicity is reported as -6.4% (inactive).
With `COc1ccc(NC(=O)N2CCCC2)cc1OC` the cytotoxicity was -16.9% (inactive).
